Where “and” joins values, the source holds several entries; their conditions need not be identical. Equal entries are not always repeated. Results filed as inconclusive are left out. Some compounds were tested as several samples or in several runs, with calls that do not always agree. Calls of active or inactive are those of the source. Unless noted, the call rests on the fitted dose curve; in most records, active means well fitted curve in the direction sought with a large enough effect; inconclusive means small, poorly fitted or top-dose-only effect, or another doubt; inactive means no such curve, though single readings can be large; an effect the other way counts as inactive or inconclusive. Non-standard residues stand in square brackets, D forms with d. Residues, ends and D or L forms follow the SMILES beside them. *: point of attachment. Sta = CC(C)C[C@H](N)[C@@H](O)CC(=O)O; Isovaleryl = CC(C)CC(=O)*

We go through nine compounds from PubChem BioAssay (NCATS).

The nature of assay [1]: qHTS to identify inhibitors of the type 1 interferon - major histocompatibility complex class I in skeletal muscle: primary screen against the NCATS Mechanism Interrogation Plate v5.0 (MIPE) Libary (AID 1347411). Further: nearly all actives have a fitted effect of over 65% in size. Further: potency means the concentration at half of the fitted maximal effect. In a few lines:
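Immortalized human C25cl48 myoblasts with HiBit knocked into endogenous HLA-B*08:01 were stimulated with 4.0 ng/ml IFN-beta and exposed to compounds (11-point 1:3 titration, top 46 uM final) for 24 hrs at 37 C; HiBiT lytic luminescence measured.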

The target of assay [2] is Protein phosphatase 1D (Homo sapiens) (UniProt O15297). Nature of the assay: RapidFire Mass Spectrometry qHTS Assay for Modulators of WT P53-Induced Phosphatase 1 (WIP1) (AID 1347424).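 Further: amount of dephosphorylated VEPPL-S-QETFS peptide product formed by WIP1; series mostly up to about 63 µM; plate controls were DMSO wells for no effect and GSK830371 inhibitor control at 10 µM for full effect.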 In a few lines: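 10 nM WIP1 preincubated with compounds 1 hr at room temperature in pH 7.5 Tris buffer with 30 mM MgCl2, 1 mM TCEP; 2 uM VEPPL-pS-QETFS phosphopeptide for 5 min, formic acid quench; dephosphorylated product quantified by RapidFire MS against labelled standard.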
Protein phosphatase 1D (Homo sapiens), sequence (O15297 whole entry, looked up): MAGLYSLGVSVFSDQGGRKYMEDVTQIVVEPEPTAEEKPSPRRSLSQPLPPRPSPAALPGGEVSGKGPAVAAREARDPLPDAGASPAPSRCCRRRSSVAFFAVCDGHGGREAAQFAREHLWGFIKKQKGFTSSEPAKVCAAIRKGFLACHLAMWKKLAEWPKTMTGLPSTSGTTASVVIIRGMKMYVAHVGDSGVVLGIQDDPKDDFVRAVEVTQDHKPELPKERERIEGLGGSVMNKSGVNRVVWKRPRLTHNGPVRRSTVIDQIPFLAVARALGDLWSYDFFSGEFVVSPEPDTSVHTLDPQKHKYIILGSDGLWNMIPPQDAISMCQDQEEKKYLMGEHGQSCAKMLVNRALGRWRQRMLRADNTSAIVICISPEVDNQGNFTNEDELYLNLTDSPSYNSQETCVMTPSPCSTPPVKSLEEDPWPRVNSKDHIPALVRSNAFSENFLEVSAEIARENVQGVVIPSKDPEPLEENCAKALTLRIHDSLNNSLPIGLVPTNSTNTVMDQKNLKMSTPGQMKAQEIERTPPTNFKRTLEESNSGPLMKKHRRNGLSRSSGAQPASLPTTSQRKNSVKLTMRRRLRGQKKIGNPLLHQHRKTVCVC

The target is the same in assay [3]. Nature of the assay: Rhodamine-PBP qHTS Assay for Modulators of WT P53-Induced Phosphatase 1 (WIP1) (AID 1347425). Further: % of control where 0% means no effect. In a few lines:
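Steps: enzyme with Rh-PBP sensor and compounds, room-temperature incubation of 1 hr, baseline read, addition of VEPPL-pS-QETFS (10 uM final), kinetic fluorescence reads at 525/598 nm. Activity equals final minus baseline signal.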

Assay [4] can be described thus: Primary qHTS for inhibitors of La Crosse Virus (LACV) - induced cell death in SH-SY5Y cells (AID 1508616).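 Further: top concentration of the series differs between compounds; 0% = infected DMSO wells and 100% = uninfected DMSO wells; higher means more rescue of cells from virus-induced death.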 The essentials: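 Luminescent ATP readout (ATPLite 1step, 5 min room temperature) measured rescue from LACV-induced death after 6 days of infection at 0.01 MOI; normalized to infected DMSO wells and uninfected DMSO wells.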
In assay [5] the target is Calcium and integrin-binding protein 1 (Homo sapiens) (UniProt Q99828). Kind of assay: Confirmatory qHTS for Identification of Calcium Integrin Binding Protein 1 (CIB1) Competitor (AID 1508617). Further: potency means the concentration at half of the fitted maximal effect; nearly all actives have a fitted effect of over 65% in size. In a few lines:
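Binding competition between test compounds and fluorescent alphaIIb peptide for 1 uM CIB1-GST is monitored by FP at 480/540 nm. Final compound range is up to 114 uM; unlabeled peptide serves as reference competitor.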

The target is the same in assay [6]. Kind of assay: Primary qHTS for Identification of Calcium Integrin Binding Protein 1 (CIB1) Competitor (AID 1508620). Further: top concentration of the series differs between compounds; on the % scale 0 is the no-effect control and ±100 the full control effect. The essentials: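 Fluorescence polarization competition: GST-tagged CIB1 (1 uM final) preincubated with compound 15 min at room temperature, then FITC-labelled alphaIIb peptide (100 nM final) added. After 15 min at room temperature, polarization read at Ex 480/Em 540.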

A short description of assay [7]: Primary qHTS for small molecule stabilizers of the endoplasmic reticulum resident proteome: Secreted ER Calcium Modulated Protein (SERCaMP) assay (AID 1508630). Further: potency means the concentration at half of the fitted maximal effect. The essentials: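 GLuc-SERCaMP-expressing SH-SY5Y cells, pretreated 16 h with compound, are challenged with thapsigargin to empty ER calcium stores; after 4 h, coelenterazine is added directly to the medium and luminescence is imaged.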

Assay [8] can be described thus: A High-Content qHTS Against Drug Library for the Identification of Small Molecules that Inhibit DYT1 Early Onset Primary Dystonia-Associated Cell Pathology (AID 1645839; calls by dose curve; further: potency means the concentration at half of the fitted maximal effect). The essentials:
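Flp-In T-REx 293 cells with tetracycline-inducible EGFP-delE hTOR1A (WT EGFP-hTOR1A as reference), 800 cells/well; compound added with tetracycline, 48 h at 37 C. Fixed, permeabilized cells imaged; %pathology (punctate TorsinA) primary, cell count counterscreen.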

Assay [9] concerns the target Cytochrome P450 2D6 (Homo sapiens) (UniProt P10635). Nature of the assay: Cytochrome P450 family 2 subfamily D member 6 (CYP2D6) small molecule antagonists: luciferase biochemical (cell-free) qHTS assay (AID 1645840; active means well fitted curve in the direction sought with a large enough effect in the repeat runs; an effect the other way counts as inactive or inconclusive; further: series mostly up to about 57 µM; on the % scale 0 is the no-effect control and ±100 the full control effect; nearly all actives have a fitted effect of over 55% in size). In a few lines: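 P450-Glo luminescent screen: recombinant CYP2D6 enzyme–proluciferin substrate mix preincubated with compound 10 min at room temperature, then NADPH regeneration added for 1 h at room temperature. Detection reagent added for 20 min; luciferin light read as relative luminescence units.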

Assay [10] has as its target Cytochrome P450 3A4 (Homo sapiens) (UniProt P08684). Nature of the assay: Cytochrome P450 family 3 subfamily A member 4 (CYP3A4) small molecule antagonists: luciferase qHTS assay (AID 1645841; active means well fitted curve in the direction sought with a large enough effect in the repeat runs; an effect the other way counts as inactive or inconclusive; further: nearly all actives have a fitted effect of over 45% in size). The essentials: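 P450-Glo CYP3A4 enzyme with proluciferin substrate preincubated 10 min with compound at room temperature, then NADPH regeneration 1 h. Luciferin detection reagent added for 20 min; luminescence recorded. Ketoconazole positive control.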

Assay [11] concerns the target Cytochrome P450 2C9 (Homo sapiens) (UniProt P11712). Kind of assay: Cytochrome P450 family 2 subfamily C member 9 (CYP2C9) small molecule antagonists: luciferase biochemical (cell-free) qHTS assay (AID 1645842; active means well fitted curve in the direction sought with a large enough effect in the repeat runs; an effect the other way counts as inactive or inconclusive; further: nearly all actives have a fitted effect of over 55% in size; further: potency means the concentration at half of the fitted maximal effect). In a few lines:
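Luminescence, after 20 min with luciferin detection reagent, reflected CYP2C9 turnover during a 1 h NADPH-driven reaction at 37C. Enzyme-substrate mix contained 0.4% bovine serum albumin and was preincubated with compound 10 min at room temperature.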

Assay [12] deals with N-terminal Xaa-Pro-Lys N-methyltransferase 1 (Homo sapiens) (UniProt Q9BV86). Kind of assay: Confirmatory qHTS for Inhibitors of N-terminal methyltransferase 1 (NTMT1): MTaseGlo Assay (AID 1645874). Further: potency means the concentration at half of the fitted maximal effect; nearly all actives have a fitted effect of over 65% in size. In a few lines: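 Compounds are incubated with 125 nM NTMT1 and 100 uM SAM for 15 min before the SPKRIA peptide (1 uM) starts a 30 min room-temperature methylation. SAH is measured by coupled luciferase luminescence and curves fitted to a Hill equation.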
N-terminal Xaa-Pro-Lys N-methyltransferase 1 (Homo sapiens), sequence (Q9BV86 whole entry, looked up): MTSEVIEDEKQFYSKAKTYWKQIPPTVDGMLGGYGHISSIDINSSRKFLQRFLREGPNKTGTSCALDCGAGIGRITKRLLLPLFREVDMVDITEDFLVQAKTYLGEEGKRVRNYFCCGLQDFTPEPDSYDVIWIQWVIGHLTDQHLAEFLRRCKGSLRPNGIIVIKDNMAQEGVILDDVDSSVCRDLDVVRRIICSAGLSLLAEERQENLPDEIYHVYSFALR

Assay [13] in a line: Primary qHTS for inhibitors of nuclear receptor binding SET domain protein 2 (NSD2) in an isogenic RCH-ACV NSD2 p.E1099K mutant (9B) (AID 1645876). Further: nearly all actives have a fitted effect of over 70% in size. Further: potency means the concentration at half of the fitted maximal effect.
Assay [14] can be described thus: Counterscreen qHTS for small molecule stabilizers of the endoplasmic reticulum resident proteome: GLuc-NoTag assay (AID 1508627).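 Further: SH-SY5Y cells given compound then 100 nM thapsigargin to empty ER calcium; series mostly up to about 76 µM; 0% = thapsigargin alone and -100% = DMSO vehicle control.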 The essentials:
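SH-SY5Y cells stably expressing constitutively secreted GLuc without SERCaMP tag, exposed to compound for 19 hr, then to 100 nM thapsigargin for 4 hr at 37C. Medium luciferase was read by coelenterazine luminescence without lysis.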

The nature of assay [15]: Confirmatory qHTS for small molecule stabilizers of the endoplasmic reticulum resident proteome: Secreted ER Calcium Modulated Protein (SERCaMP) assay (AID 1508628).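 Further: SH-SY5Y cells given compound 16 h then thapsigargin 100 nM for 4 h; series mostly up to about 76 µM; on the % scale 0 is the no-effect control and ±100 the full control effect; nearly all actives have a fitted effect of over 40% in size.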 The essentials: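 We seeded SH-SY5Y-GLuc-SERCaMP cells, added compounds (three concentrations in the primary run, eleven up to 76.6 uM in confirmation), incubated 16 h, depleted ER calcium with thapsigargin, and read luciferase 4 h later.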

Assay [16] in a line: Cell Viability qHTS for small molecule stabilizers of the endoplasmic reticulum resident proteome (AID 1508629).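 Further: human SH-SY5Y neuroblastoma cells carrying the GLuc-SERCaMP reporter; compound exposure about 46 h in total before the viability read; on the % scale 0 is the no-effect control and ±100 the full control effect.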 The following applies: cell viability counter-screen, 100 nM thapsigargin for final 4 h.

Cytochrome P450 2C9 (Homo sapiens), sequence (P11712 whole entry, looked up): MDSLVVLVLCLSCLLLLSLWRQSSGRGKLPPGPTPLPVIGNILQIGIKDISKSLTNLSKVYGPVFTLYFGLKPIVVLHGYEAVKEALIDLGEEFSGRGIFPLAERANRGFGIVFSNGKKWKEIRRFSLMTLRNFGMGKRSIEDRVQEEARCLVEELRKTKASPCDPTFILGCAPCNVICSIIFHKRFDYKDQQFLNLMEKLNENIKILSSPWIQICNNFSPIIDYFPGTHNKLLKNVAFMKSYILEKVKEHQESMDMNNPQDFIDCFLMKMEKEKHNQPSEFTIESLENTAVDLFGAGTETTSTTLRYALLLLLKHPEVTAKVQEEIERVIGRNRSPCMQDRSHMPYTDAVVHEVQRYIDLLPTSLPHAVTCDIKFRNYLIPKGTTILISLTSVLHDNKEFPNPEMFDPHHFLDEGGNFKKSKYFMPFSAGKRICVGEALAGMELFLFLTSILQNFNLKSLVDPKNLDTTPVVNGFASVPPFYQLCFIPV
Cytochrome P450 3A4 (Homo sapiens), sequence (P08684 whole entry, looked up): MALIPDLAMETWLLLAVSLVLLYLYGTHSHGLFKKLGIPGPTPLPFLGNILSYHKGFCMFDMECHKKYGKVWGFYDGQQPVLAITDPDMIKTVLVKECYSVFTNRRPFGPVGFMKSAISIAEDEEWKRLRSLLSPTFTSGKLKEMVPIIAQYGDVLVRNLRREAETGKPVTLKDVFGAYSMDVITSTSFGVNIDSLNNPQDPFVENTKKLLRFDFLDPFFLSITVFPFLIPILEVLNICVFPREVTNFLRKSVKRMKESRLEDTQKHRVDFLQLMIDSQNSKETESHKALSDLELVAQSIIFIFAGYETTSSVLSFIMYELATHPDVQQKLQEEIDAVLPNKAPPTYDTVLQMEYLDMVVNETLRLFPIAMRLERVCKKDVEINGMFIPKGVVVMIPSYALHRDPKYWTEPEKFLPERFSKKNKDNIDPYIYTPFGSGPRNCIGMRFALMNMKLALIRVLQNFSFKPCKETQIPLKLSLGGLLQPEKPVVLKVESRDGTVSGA
Calcium and integrin-binding protein 1 (Homo sapiens), sequence (Q99828 whole entry, looked up): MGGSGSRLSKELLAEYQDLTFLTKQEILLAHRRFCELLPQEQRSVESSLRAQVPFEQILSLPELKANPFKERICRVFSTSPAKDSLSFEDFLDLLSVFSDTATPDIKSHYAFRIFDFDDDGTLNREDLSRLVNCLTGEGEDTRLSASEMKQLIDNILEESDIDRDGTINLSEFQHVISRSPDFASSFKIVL
Cytochrome P450 2D6 (Homo sapiens), sequence (P10635 whole entry, looked up): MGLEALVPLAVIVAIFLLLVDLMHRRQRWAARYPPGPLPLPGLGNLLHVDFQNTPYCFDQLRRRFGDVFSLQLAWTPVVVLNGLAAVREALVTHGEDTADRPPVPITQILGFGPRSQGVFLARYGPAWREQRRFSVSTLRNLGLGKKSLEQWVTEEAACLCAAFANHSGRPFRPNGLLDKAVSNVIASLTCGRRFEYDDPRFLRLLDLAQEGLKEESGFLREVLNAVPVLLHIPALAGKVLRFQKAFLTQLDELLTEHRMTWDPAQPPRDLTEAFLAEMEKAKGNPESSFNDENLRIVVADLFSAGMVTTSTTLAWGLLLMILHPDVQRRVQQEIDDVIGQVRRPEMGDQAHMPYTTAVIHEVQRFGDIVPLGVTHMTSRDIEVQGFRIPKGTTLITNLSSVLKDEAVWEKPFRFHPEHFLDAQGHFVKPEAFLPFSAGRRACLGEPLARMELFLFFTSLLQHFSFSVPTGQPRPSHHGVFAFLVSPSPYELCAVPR

For the compound `COc1cc(Nc2c(C#N)cnc3cc(OCCCN4CCN(C)CC4)c(OC)cc23)c(Cl)cc1Cl`, the Potency in assay [1] is 7.39 µM (active); in [5], 44.7 µM (active); in assay [8], 10 µM (active); in assay [12], 15.8 µM (active); in [13] it was 596 nM (active) and 1.63 µM (active) and 1.32 µM (active). Also, the Potency result in assay [2], in [4], in [6], in assay [7], in [9] and in assay [11] was “inactive” each time. The compound was called inactive in assay [3] and in [10].

Regarding `CC(C)CC(=O)N[C@H](C(=O)N[C@H](C(=O)N[C@@H](CC(C)C)[C@@H](O)CC(=O)N[C@@H](C)C(=O)N[C@@H](CC(C)C)[C@@H](O)CC(=O)O)C(C)C)C(C)C` (Isovaleryl-VV[Sta]A[Sta]-OH), the Potency result in assay [1], in assay [2], in assay [4], in assay [6], in assay [7] and in assay [8] was “inactive” throughout. For the same compound, the Potency result in assay [9], in assay [11] and in [13] was “inactive” in each case. In addition, the compound was classed as inactive in [3].

In the case of `Cc1ccc(C)c(OCCCC(C)(C)C(=O)O)c1`, the Potency result in [1], in assay [2], in [4], in assay [6], in assay [7] and in assay [8] was “inactive” each time. In addition, the Potency entry in assay [9] and in assay [13] was “inactive” throughout. Further, the result in assay [3] and in assay [10] was inactive.

Turning to `O=C(NOCC1CC1)c1ccc(F)c(F)c1Nc1ccc(I)cc1Cl`, the Potency entry in assay [1], in assay [2], in [4], in assay [7] and in assay [9] was “inactive” throughout. For the same compound, the Potency in assay [11] is 617 nM (active); in [13] it was 8.41 µM (active) and 23 µM (active).

For the compound `Cn1c(NCCN(CCO)CCCc2ccc([N+](=O)[O-])cc2)cc(=O)n(C)c1=O`, the Potency entry in assay [1], in assay [2], in assay [4], in assay [6], in assay [7] and in assay [8] was “inactive” in each case. Besides, the Potency entry in assay [11] and in assay [13] was “inactive” throughout. The call in [3] was inactive.

Take `CN(C)c1ccc(O)c2c1C[C@H]1C[C@H]3[C@H](N(C)C)C(=O)C(C(N)=O)=C(O)[C@@]3(O)C(=O)C1=C2O`: the Potency entry in assay [1], in assay [2], in assay [4], in [6], in assay [14] and in assay [15] was “inactive” throughout. For the same compound, the Potency entry in assay [9], in [11] and in assay [13] was “inactive” each time. Also, the compound was classed as inactive in assay [3] and in [10]. Also, in [16], the max response is 11.6% (inactive). For the same compound, the Potency entry in assay [7] was “inactive and 31.6 µM (active)”.

In the case of `c1ccc2[nH]c(-c3cscn3)nc2c1`, the Potency entry in [1], in assay [2], in assay [4], in assay [6], in [7] and in [8] was “inactive” in each case. In addition, the Potency result in assay [11] and in assay [13] was “inactive” throughout. In assay [3], the call was inactive.

With `N=C(N)c1ccc2cc(OC(=O)c3ccc(N=C(N)N)cc3)ccc2c1`, the Potency entry in [1], in [2], in [4], in assay [6], in [7] and in [8] was “inactive” in each case. The Potency entry in [9], in assay [11] and in [13] was “inactive” in each case. Also, the result in assay [3] was inactive.

On to `O=C(O)c1cc(=O)c2c(OCC(O)COc3cccc4oc(C(=O)O)cc(=O)c34)cccc2o1`, for which the Potency result in assay [1], in [4], in assay [6], in assay [14], in assay [15] and in assay [7] was “inactive” each time. In addition, the Potency result in assay [8], in assay [9], in assay [11] and in assay [13] was “inactive” in each case. Besides, the call in assay [3] was inactive. The max response in [16] is 17.9% (inactive).
